Source: PubChem BioAssay AID434970 (Sanford-Burnham Center for Chemical Genomics, 2010)
Hit rate of the full screen: of about 11,000 compounds, about 310 (2.8%) were called active. No stated cut-off is given here; in the data, active means activity change below about -85%; inactive means the rest. What follows is part of a selection rich in actives, with near analogues and random picks from the rest.

tested on: intestinal alkaline phosphatase [Mus musculus]; experiment: activators of mouse IAP, confirmation, biochemical, luminescence, single concentration (AID 434970); conditions: purified mouse IAP, CDP-Star luminescence, 30 min, at 10 µM; activation factor: measured here: IAP activation factor, stronger effect = higher value; activity change, negative = activation: stronger effect = lower value

Row | SMILES | activation factor | activity change, negative = activation
1 | COc1cccc(NC(=O)N2CCCC2C(=O)NC(C)C)c1 (stereo unspecified) | 0.971 | 2.9% (inactive)
2 | O=C(NNc1cccc(Cl)n1)Nc1ccccc1 | 0.964 | 3.55% (inactive)
3 | Cc1ccc(NC(=O)CSCC(=O)O)c(C)c1 | 1.07 | -7.15% (inactive)
4 | C#CCOCCOCCOCCNc1nc(N2CCN(C(=O)CCCCCCCCCCNC(=O)[C@H]([C@@H](C)CC)n3cc(CCCCCN)nn3)CC2)nc(N2CCN(C(=O)CCCCCCCCCCNC(=O)[C@H](CO)n3cc(CCCCCN)nn3)CC2)n1 | 2.51 | -151% (active)
5 | CCCN1CCN(C(=O)c2cn(CC(C)C)c(=O)c3cc(OC)c(OC)cc23)CC1 | 1.04 | -4.4% (inactive)
6 | C/C(CC(=O)Nc1cccc(Cl)c1)=N\NC(=O)Cc1ccc(Cl)cc1 | 1.02 | -2.2% (inactive)
7 | CCc1cccc(CC)c1NC(=O)CN1C2CCCC1CC(NC(=O)Nc1cccc(OC)c1)C2 (stereo unspecified) | 2.36 | -136% (active)
8 | O=C(Nc1nc(-c2ccccc2)cs1)NC1CCCCC1 | 1.61 | -61.4% (inactive)
9 | COCCOC(=O)c1c(C)n(C)c2ccc(OC(=O)C3CC3)cc12 | 1.07 | -7.45% (inactive)
10 | Cc1ccc(NC(=O)C(=O)NNC(=O)c2ccccc2C)cc1Cl | 0.889 | 11.1% (inactive)
11 | O=C(CN1N=C(C(F)(F)F)CC1(O)c1ccc([N+](=O)[O-])cc1)c1ccccc1 (stereo unspecified) | 1.07 | -7.45% (inactive)
12 | COC(=O)[C@H](C)N(Cc1ccc(Cl)c(Cl)c1)S(=O)(=O)CCNC1CCCC1 | 0.943 | 5.7% (inactive)
13 | O=C(NCc1ccc2c(c1)OCO2)C1CCCN1C(=O)Nc1cccc(Cl)c1 (stereo unspecified) | 1.03 | -2.95% (inactive)
14 | CC[C@]12c3[nH]c4ccc(Cl)cc4c3CCN1C(=O)[C@@H](CC(=O)NCC13CC4CC(CC(C4)C1)C3)C[C@@H]2C(=O)N1CCN(C(=O)c2ccco2)CC1 | 1.1 | -9.55% (inactive)
15 | O=C(c1ccc(C(=O)N2CCOCC2)nc1)N1CCOCC1 | 1.09 | -8.9% (inactive)
16 | O=C(Nc1ccc(Cl)cc1)Nc1ccc(N2CCOCC2)cc1 | 1.17 | -16.9% (inactive)
17 | Cc1ccc(NC(=O)NCCCc2ccccc2)cc1 | 1.29 | -28.6% (inactive)
18 | Clc1ccc2nc(C3CCN(Cc4nnnn4C4CCCCC4)CC3)[nH]c2c1 | 1.15 | -14.6% (inactive)
19 | CCN(CC)C(=O)[C@H]1CC(CC(=O)NC/C=C(\C)CCC=C(C)C)C(=O)N2CCc3c([nH]c4ccc(OC)cc34)[C@]12C (stereo partly specified) | 1.25 | -24.9% (inactive)
20 | COc1cc(NC(=S)NCCC(c2ccccc2)c2ccccc2)cc(OC)c1 | 3.28 | -228% (active)
21 | CN(Cc1ccccc1)C(=O)Cn1cccc1C(=O)c1ccccc1 | 1.13 | -13.4% (inactive)

Row | SMILES | activation factor | activity change, negative = activation
22 | FC(F)Sc1ccc(NC(=S)NCc2ccccc2)cc1 | 1.27 | -26.5% (inactive)
23 | Cc1ccc(-c2nnc(SCC(=O)NNC(=O)COc3cccc4ccccc34)n2C)cc1 | 1.03 | -3.2% (inactive)
24 | O=C(NCCc1ccc(Cl)cc1)Nc1cccc(Cl)c1 | 1.92 | -92.5% (inactive)
25 | Cc1cc(C)cc(NC(=S)NCCN(C2CCCCC2)C2CCCC2)c1 | 1.28 | -28.3% (inactive)
26 | Cc1c(C(=O)Nc2ccc(Cl)cc2)c2ccccn2c1C(=O)c1ccccc1 | 1.02 | -1.8% (inactive)
27 | Cn1nc(OC(=O)Nc2cccc(Cl)c2)cc1C(F)(F)F | 2.51 | -151% (active)
28 | COc1ccc(NC(=O)NC[C@@H]2CC[C@@H](Cc3ccc(-c4ccccc4)cc3)O2)cc1 | 2.82 | -182% (active)
29 | CCN([C@H](CO)CC(C)C)S(=O)(=O)c1ccccc1 | 1.09 | -8.75% (inactive)
30 | C#CCOCCOCCOCCNc1nc(N2CCN(C(=O)CCCCCCCCCCNC(=O)Cn3cc(CCCCCN)nn3)CC2)nc(N2CCN(C(=O)CCCCCCCCCCNC(=O)[C@H]([C@@H](C)CC)n3cc(CCCCN=C(N)N)nn3)CC2)n1 | 10 | -904% (active)
31 | S=C(NCCCc1ccccc1)Nc1ccc(Br)cc1 | 1.72 | -71.9% (inactive)
32 | O=C(Nc1ccc(SC(F)F)cc1)c1cccc2nc3ccccc3nc12 | 0.946 | 5.4% (inactive)
33 | COc1ccc2c(c1OC)C(=O)N(c1ccc(C)c(C)c1)C2=O | 0.976 | 2.45% (inactive)
34 | O=C(NCc1ccccn1)NC12CC3CC(CC(C3)C1)C2 | 1.06 | -6.25% (inactive)
35 | COc1cccc(C(CC(=O)Nc2cccc3ccccc23)NC(=O)c2ccccc2)c1 (stereo unspecified) | 2.19 | -119% (active)
36 | CCN1C(=O)[C@H]2[C@H]3CN=C(SC)N3[C@@](CC)(C(=O)OC)[C@H]2C1=O | 0.957 | 4.3% (inactive)
37 | Cn1c(=O)c2c(nc(SCC(=O)N3CCCCCC3)n2C)n(C)c1=O | 1.08 | -7.85% (inactive)
38 | CC(C)OC(=O)CSc1nc2cccnc2n1C1CCCCC1 | 0.982 | 1.75% (inactive)
39 | O=C(Nc1ccc2c(c1)CCC2)Nc1ccccc1F | 1.69 | -68.5% (inactive)
40 | CC(=O)c1cccc(NC(=O)CCNS(=O)(=O)c2cccc(C(C)=O)c2)c1 | 0.929 | 7.05% (inactive)
41 | COc1ccccc1CNC(=O)Cn1cccc1 | 0.944 | 5.65% (inactive)
42 | COc1ccc(CCNC(=O)c2cc(-c3cc(Cl)cc(Cl)c3)oc2C)cc1 | 2.07 | -107% (active)

Row | SMILES | activation factor | activity change, negative = activation
43 | Cn1nc(OCc2ccccc2)ccc1=O | 0.947 | 5.35% (inactive)
44 | COc1cccc(NC(=O)Nc2cc(NC(=O)Nc3cccc(OC)c3)c(C)nc2C)c1 | 1.65 | -65.3% (inactive)
45 | CCc1ccc(NC(=O)C2CC(=O)N(C(C)C)C2)cc1 (stereo unspecified) | 0.925 | 7.45% (inactive)
46 | COC(=O)c1sccc1NC(=O)c1cc(OC)cc(OC)c1 | 0.928 | 7.2% (inactive)
47 | Cc1onc(-c2ccccc2)c1CNC(=O)Nc1ccc(C(F)(F)F)cc1 | 1.99 | -99.1% (active)
48 | C=CCNc1nc(-c2sc(NC(C)=O)nc2C)cs1 | 0.932 | 6.75% (inactive)
49 | COc1ccc(N2CCN(c3nc(NCCO)nc(N4CCOCC4)n3)CC2)cc1 | 0.927 | 7.25% (inactive)
50 | CCN(CC(=O)NCc1ccc(F)cc1)Cc1nc2ccccc2c(=O)[nH]1 | 1.14 | -14.2% (inactive)
51 | Cc1c(Cl)cccc1NC(=S)NCc1ccccc1 | 1.04 | -4% (inactive)
52 | Cc1ccc(C(=O)Nc2nnn(C)n2)cc1 | 1.1 | -10.2% (inactive)
53 | COc1ccc(C(=O)CSc2nnnn2Cc2ccccc2)cc1 | 0.953 | 4.7% (inactive)
54 | Cc1ccc(S(=O)(=O)N2CCC(C(=O)Nc3ccc(C(C)C)cc3)CC2)cc1 | 3.49 | -249% (active)
55 | COc1cccc(NC(=O)Nc2ccc(C)c(Cl)c2)c1 | 2.17 | -117% (active)
56 | CCNc1nc(NC(C)(C)C)nc(SC(C(C)=O)C(C)=O)n1 | 1.04 | -4.2% (inactive)
57 | CCOC(=O)Cn1c(=O)c(-c2ccccc2NCc2ccccc2)nc2ccccc21 | 0.764 | 23.5% (inactive)
58 | Cc1sc2nc(CN3CCOCC3)nc(NS(=O)(=O)c3ccc4c(c3)OCCO4)c2c1C | 0.956 | 4.4% (inactive)
59 | O=C(Nc1cccc(-c2cccc(Cl)c2)c1)C1CCN(Cc2ccc(CO)o2)CC1 | 2.61 | -161% (active)
60 | Cc1cc(NC(=O)c2ccc(C)s2)n(-c2ccccc2)n1 | 1.01 | -0.8% (inactive)
61 | CCn1c(SCC(=O)Nc2nccs2)nnc1-c1cc2cccc(OC)c2o1 | 0.881 | 11.9% (inactive)
62 | OC[C@@H]1[C@@H](c2ccc(Cl)cc2)C(c2cccc(Cl)c2)=NN1c1ccccc1 | 2.2 | -120% (active)
63 | CCC1CCCCN1CCCNC(=O)c1ccc2c(=O)n(Cc3ccc(OC)cc3)c(=O)[nH]c2c1 (stereo unspecified) | 0.925 | 7.5% (inactive)

Row | SMILES | activation factor | activity change, negative = activation
64 | Cc1cccc(NC(=S)NC(C)CCc2ccccc2)c1 (stereo unspecified) | 1.15 | -14.6% (inactive)
65 | Cc1nn(C)cc1CNC(=O)c1cccc(Br)c1 | 1.12 | -11.8% (inactive)
66 | CSCC[C@H](NC(=O)C1CCN(S(=O)(=O)c2ccc(C)cc2C)CC1)c1nc2ccccc2[nH]1 | 2.02 | -102% (active)
67 | O=C(O)Cn1c(SCc2cccc3ccccc23)nc2ccccc21 | 1.09 | -9.2% (inactive)
68 | O=S1(=O)CC(O)C(Nc2ccccc2)C1 (stereo unspecified) | 0.942 | 5.85% (inactive)
69 | O=C(c1ccc(F)cc1)N1CCN(c2cc(=O)[nH]nc2-c2ccccc2)CC1 | 1.17 | -17.4% (inactive)
70 | O=C(Nc1ccc(F)c(Cl)c1)Nc1csc2ccccc12 | 2.15 | -115% (active)
71 | Cc1noc(C)c1S(=O)(=O)Nc1ccc(C(=O)NC2CCCCCC2)cc1 | 1.07 | -7.15% (inactive)
72 | CCOn1c(=O)c(-c2ccc(Cl)cc2)[n+]([O-])c2ccccc21 | 0.944 | 5.65% (inactive)
73 | CCC(C)c1ccc(NC(=O)C2CC2)cc1 (stereo unspecified) | 1.07 | -7.35% (inactive)
74 | CCn1c(CSc2nc3ccccc3[nH]2)nc2cc(C(=O)O)ccc21 | 0.865 | 13.6% (inactive)
75 | O=C(NCCc1ccncc1)Nc1ccc(Cl)cc1 | 1.09 | -8.6% (inactive)
76 | COc1ccc(Cc2nn[nH]n2)cc1 | 1.18 | -17.9% (inactive)
77 | COc1cccc(NC(=O)Nc2ccc3c(c2)N(C)C(=O)CS3)c1 | 0.986 | 1.5% (inactive)
78 | Cc1ccc(C(=O)Nc2nncs2)cc1S(=O)(=O)N1CCOCC1 | 0.927 | 7.35% (inactive)
79 | CC1CCCCC1NC(=S)Nc1ccc(SC(F)F)cc1 (stereo unspecified) | 1.52 | -51.8% (inactive)
80 | CCSc1cc(C2C(C(=O)OC)=C(C)NC3=C2C(=O)CCC3)c(C)o1 (stereo unspecified) | 0.954 | 4.65% (inactive)
81 | N#CCc1ccc(NC(=O)Nc2cccc(Cl)c2)cc1 | 1.88 | -87.6% (inactive)
82 | Cc1cccc(CN2CCC(CNC(=O)CCNC(=O)Cn3ccc4ccccc4c3=O)CC2)c1 | 0.974 | 2.6% (inactive)
83 | CC(C)C(=O)Nc1nnc(SCC(=O)NCc2cccs2)s1 | 0.976 | 2.4% (inactive)
